Results published in PubChem BioAssay (NCI).
The panel holds about 79,000 compounds, 15% with a hit somewhere; the sample as a whole holds those more often. Unmarked numbers belong to inactive results. Activity calls are given as the source filed them. Rule as the data show it: active = growth inhibition above about 70%; inactive = the rest.

Columns and labels:
[1] = NCI Yeast Anticancer Drug Screen. Data for the rad50 strain (AID 155);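 also: 0% = growth of vehicle-only cultures of the same strain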; settings: S. cerevisiae rad50 strain growth inhibition, hits give high values
In short: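 Readout: growth inhibition relative to vehicle-treated cultures. Compound exposure was carried out in a genetically defined yeast strain deficient in DNA damage repair.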

[2] = NCI Yeast Anticancer Drug Screen. Data for the mec2-1 strain (AID 157); settings: S. cerevisiae mec2-1 strain, hits give high values
In short: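 mec2-1 yeast strain, carrying an alteration in DNA damage repair or cell cycle control, was exposed to compounds; growth inhibition was measured relative to vehicle-treated controls.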

[3] = NCI Yeast Anticancer Drug Screen. Data for the sgs1 mgt1 strain (AID 161);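 also: 0% = growth of cultures given vehicle only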; settings: S. cerevisiae sgs1 mgt1 strain, hits give high values
In short: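 This yeast growth screen uses a strain with defined DNA-repair lesions; compound-treated growth is compared with vehicle-treated growth.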

[4] = NCI Yeast Anticancer Drug Screen. Data for the cln2 rad14 strain (AID 165);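 also: 0% = growth equal to vehicle treated cultures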; settings: S. cerevisiae cln2 rad14 strain, hits give high values
In short: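 Yeast carrying cln2 and rad14 alterations (cell cycle control and DNA damage repair) were exposed to compounds. Growth inhibition was measured against vehicle-treated controls.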

[5] = NCI Yeast Anticancer Drug Screen. Data for the bub3 strain (AID 167); settings: S. cerevisiae bub3 mutant strain, hits give high values
In short: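 Readout: yeast growth inhibition, expressed relative to vehicle-only wells. The test organism is a mutant strain from a panel with lesions in DNA repair or checkpoint genes.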

[6] = NCI Yeast Anticancer Drug Screen. Data for the mlh1 rad18 strain (AID 175); settings: S. cerevisiae mlh1 rad18 strain growth inhibition, hits give high values
In short: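 Growth inhibition of the yeast strain was measured after compound exposure and expressed relative to vehicle-treated controls. The strain carries defined defects in DNA damage repair.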

[7] = at 5.0 µM (retest, dose inferred, filed as 0.5)
[8] = at 50.0 µM (retest, dose inferred, filed as 5.0)

SMILES | growth inhibition [1, 7] | growth inhibition [1, 8] | growth inhibition ([1]; at 50.0 µM) | growth inhibition [2, 7] | growth inhibition [2, 8] | growth inhibition ([2]; at 50.0 µM) | growth inhibition [3, 7] | growth inhibition [3, 8] | growth inhibition ([3]; at 50.0 µM) | growth inhibition [4, 7] | growth inhibition [4, 8] | growth inhibition ([4]; at 50.0 µM) | growth inhibition [5, 7] | growth inhibition [5, 8] | growth inhibition ([5]; at 50.0 µM) | growth inhibition [6, 7] | growth inhibition [6, 8] | growth inhibition ([6]; at 50.0 µM)
Cc1cc(Cl)c(O)c(C(=O)C(=O)C(O)c2ccc3c(c2)OCO3)c1 (configuration not stated) | 98% (active) | 99% (active) | 87.9% (active) | 96% (active) | 99% (active) | 90% (active) | 37% | 99% (active) | 82.1% (active) | 58% | 99% (active) | 87.9% (active) | 64% | 94% (active) | 87.9% (active) | 38% | 99% (active) | 84.1% (active)
COc1ccc2ccnc(Cc3ccc(OCc4ccccc4)c(OC)c3)c2c1 | 42% | 42% | 89.5% (active) | 27% | 27% | 87.3% (active) | 28% | 28% | 89.7% (active) | 12% | 12% | 87% (active) | 28% | 28% | 86.5% (active) | 29% | 29% | 86% (active)
CCCCN(CCCC)CC(O)c1cc(-c2ccc(Cl)cc2)nc2c(-c3ccccc3)cccc12 (configuration not stated) | -1% | 30% | 52.8% | -5% | 13% | 36.3% | 0% | 54% | 80.8% (active) | -7% | 22% | 13.8% | -4% | 24% | 8.15% | 0% | 39% | 66.7%
C/C=C/C/C=C/CCC(=O)C1OC1C(N)=O (configuration not stated) | 98% (active) | 99% (active) | 92.3% (active) | 99% (active) | 99% (active) | 93.3% (active) | 99% (active) | 99% (active) | 93.3% (active) | 98% (active) | 99% (active) | 91.4% (active) | 99% (active) | 98% (active) | 91.8% (active) | 99% (active) | 99% (active) | 91.8% (active)
O=C(O)C1CC[N-]CC1.O=C(O)C1CC[N-]CC1.[Cl][Pt+2]([Cl])([Cl])[Cl] | 30% | 90% (active) | 97.6% (active) | 2% | 94% (active) | 85.2% (active) | 38% | 94% (active) | 94.1% (active) | 0% | 97% (active) | 81.7% (active) | 17% | 93% (active) | 90.2% (active) | 25% | 94% (active) | 88.8% (active)
CN(C)c1ccccc1CC(c1c[nH]c2ccccc12)c1c[nH]c2ccccc12 | 82% (active) | 90% (active) | 84.8% (active) | 73% (active) | 93% (active) | 89.5% (active) | 67% | 91% (active) | 87.6% (active) | 50% | 94% (active) | 86.2% (active) | 66% | 91% (active) | 85.2% (active) | 92% (active) | 87% (active) | 82% (active)
CCCOC1(C)CC(c2cc(OC)c(OC)c(OC)c2)c2cc3c(cc2O1)OCO3 (configuration not stated) | 5% | 96% (active) | 5.1% | 5% | 100% (active) | 7.75% | 5% | 99% (active) | -2.6% | 4% | 99% (active) | 34.7% | 5% | 99% (active) | 3.15% | 2% | 99% (active) | 18.9%
CC(/C=N/NS(=O)(=O)c1ccc(C)cc1)=C(c1ccccc1)c1ccccc1 | 18% | 87% (active) | 81.2% (active) | 35% | 96% (active) | 55.5% | -79% | 96% (active) | 82.5% (active) | -10% | 89% (active) | 72.8% (active) | 43% | 93% (active) | 70.4% (active) | 62% | 94% (active) | 85% (active)
Cc1cc2c(cc1C)C(=O)OC2=O | 1% | 14% | 72% (active) | -1% | -1% | 45.5% | 2% | 1% | 36.3% | 1% | -1% | 31.6% | -3% | 5% | 83.5% (active) | -2% | 5% | 41.5%
